Rows were chosen to be rich in hits. Some 3.4% of all compounds tested hit in one or more screens of this group.
HTT cytoprotect – protects HTT-Q103 PC12 cells, measured by ATP. AID 1471. Potency, µM (titrated, usually from 56.4 µM), actives largely listed as activators. hit rate 0.14% among 230,000. PC12 HTT-Q103 induced, cytoprotection, ATP luminescence, 40 h; further: nearly all actives have a fitted effect of over 45% in size
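Quantitative HTS on tebufenozide-induced (100 nM) PC12 cells expressing HTTQ103 exon 1–GFP; compounds tested as a concentration series; survival measured via cellular ATP.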
IMPase inh – cell-permeable inhibitors of inositol monophosphatase (IMPase). CHO-M1 cells, IP1 accumulation, HTRF TR-FRET ratio. inhibition (IP1 accumulation), % at 46.1 µM. 120,000 tested, under 10 active; active means well fitted curve in the direction sought with a large enough effect in the signal ratio, not every such curve was filed as active; inconclusive means small, poorly fitted or top-dose-only effect, or a change in a side signal; inactive means no such curve, though single readings can be large or run the other way; the % refers to the signal ratio;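 further: cells stimulated with carbachol in lithium chloride buffer; higher means more IMPase inhibition seen as more IP1 and lower FRET ratio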
Target sequence (P97697 whole entry, looked up): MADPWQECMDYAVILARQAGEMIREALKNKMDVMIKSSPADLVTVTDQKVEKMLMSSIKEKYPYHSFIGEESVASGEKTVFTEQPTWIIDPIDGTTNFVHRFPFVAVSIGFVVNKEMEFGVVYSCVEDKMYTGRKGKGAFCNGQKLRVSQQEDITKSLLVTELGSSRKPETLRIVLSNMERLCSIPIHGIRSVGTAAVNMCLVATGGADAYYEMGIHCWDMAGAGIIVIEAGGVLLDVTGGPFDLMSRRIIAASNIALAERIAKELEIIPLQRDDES
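Elevated IP1 in lysates lowers TR-FRET signal (665/620 ratio and 620 channel reported). Cells were CHO-M1, given carbachol (50 uM as added) plus 50mM LiCl, pH 7.4, 30 min, 37C; compounds titrated up to 46 uM; AC50 by Hill equation.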
HttQ103 aggreg – reduces HttQ103-GFP aggregates in PC12 cells; PC12 HttQ103-GFP aggregates, Acumen cytometry, 40 h; Potency, µM (titrated, usually from 46.1 µM), actives largely listed as inhibitors; hit rate 1.1% among 220,000; AID 1688; further: nearly all actives have a fitted effect of over 60% in size
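Aggregates are detected as GFP objects 1–25 µm with signal 6 STDEV over background in lysates of induced PC12 cells. These carry Huntingtin exon 1 with 103 glutamines fused to GFP under an ecdysone promoter; compounds titrated.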
PNC inhibitor – perinucleolar compartment assembly inhibition. AID 2417. hit rate 3.1% among 140,000. activity change (PNC), negative = inhibition, % at 10 µM. PC3M PTB-GFP, PNC prevalence imaging, 16 h; hits give low values;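 active means readout at or below -70, meaning at least 70% loss of cells showing the perinucleolar compartment, a nuclear body marking cancer cells; inconclusive means readout between -30 and a set limit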
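Read-out is percentage of cells bearing a perinucleolar compartment, from automated 20x imaging of fixed, Hoechst-stained PC3M PTB-GFP cells. Cells were seeded 4 h, then exposed 16 h to compound (23 nl of library stock) in duplicate plates.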
IMPase Li cell – IMPase inhibition in cells with lithium potentiation; hit rate 0.35% among 210,000; Potency, µM (series often up to 59.4 µM), actives largely listed as inhibitors; CHO-M1 cells, IP1 TR-FRET (IP-One), carbachol + lithium;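 further: IP1 builds up when IMPase is blocked and the TR-FRET signal falls; nearly all actives have a fitted effect of over 50% in size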
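Test compounds were applied to CHO-M1 cells previously cultured for 16–30 h at 2000 per well. A small lithium amount accompanied them; after 30 min at 37C, IP1 was quantified by TR-FRET.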
NPSR antagonist – neuropeptide S receptor (human) antagonism, cAMP; Q6W5P4; CHO-NPSR cells, cAMP TR-FRET, antagonist mode; Potency, µM (doses to about 38.3 µM), hits mostly inhibitors; AID 1461; hit rate 1% among 220,000; further: nearly all actives have a fitted effect of over 50% in size
Target sequence (Q6W5P4 whole entry, looked up): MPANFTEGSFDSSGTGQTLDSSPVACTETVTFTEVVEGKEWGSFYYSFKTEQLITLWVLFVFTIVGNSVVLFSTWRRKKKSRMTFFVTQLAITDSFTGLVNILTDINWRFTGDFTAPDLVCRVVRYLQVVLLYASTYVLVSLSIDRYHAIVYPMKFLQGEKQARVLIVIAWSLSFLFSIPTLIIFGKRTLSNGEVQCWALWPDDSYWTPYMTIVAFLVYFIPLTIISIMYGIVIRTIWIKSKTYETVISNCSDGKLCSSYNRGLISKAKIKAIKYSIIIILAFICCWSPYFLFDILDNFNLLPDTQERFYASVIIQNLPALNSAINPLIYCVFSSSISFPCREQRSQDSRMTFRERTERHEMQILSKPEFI
A number is an active result; - = inactive; ? = inconclusive; . = no result shown; [ ] = dose if it differs, or a comment. Unless noted, the call rests on the fitted dose curve; in most records, active means well fitted curve in the direction sought with a large enough effect; inconclusive means small, poorly fitted or top-dose-only effect, or another doubt; inactive means no such curve, though single readings can be large; an effect the other way counts as inactive or inconclusive.

SMILES | HTT cytoprotect | IMPase inh | HttQ103 aggreg | PNC inhibitor | IMPase Li cell | NPSR antagonist
CC(Oc1ccccc1F)C(=O)Nc1ccc2ccccc2c1 (stereo not drawn) | -[10 µM] | ? | - | -87 | - | -
O=C(NCc1ccccn1)c1cccs1 | - | - | - | ? | - | -
COc1ccc(OC)c(N(CC(=O)Nc2cccnc2)S(=O)(=O)c2ccc(OC)c(OC)c2)c1 | - | - | - | -109 | - | -
Cc1cccc(-n2ncc3c(NCc4cccs4)ncnc32)c1 | - | - | 11µM | - | - | -
O=C1C(Cl)=C(N2CCN(c3ccccc3[N+](=O)[O-])CC2)C(=O)c2ccccc21 | -[10 µM] | . | ? | ? | - | 10µM
CCCOc1ccc(CSc2nc3ccccc3[nH]2)cc1 | - | - | 7.94µM | - | - | -
Cc1[nH]c(=O)[nH]c(=O)c1CSCC(=O)OCC(=O)Nc1ccccn1 | -[10 µM] | . | -[9.22 µM] | . | . | -
Cc1ccc(-c2cc(C(=O)N/N=C/c3c(C)nn(-c4ccccc4)c3C)[nH]n2)cc1 | -[10 µM] | -[1.84 µM] | - | -92 | - | -
NS(=O)(=O)c1ccc(N2N=C(c3ccccc3)CC2c2ccccc2)cc1 (stereo not drawn) | -[10 µM] | ? | - | ? | - | -
COc1ccc(N2C(=O)CC(N3CCCCC3)C2=O)cc1 (stereo not drawn) | -[10 µM] | . | - | . | - | -
CN(c1ccccc1)c1ccc(/C=C(\C#N)c2nnc3n2CCCCC3)cc1[N+](=O)[O-] | -[10 µM] | - | - | -91 | . | -
COc1ccc(-c2nc(SCC(=O)Nc3ccc4c(c3)OCCO4)c(-c3ccc(C)cc3)[nH]2)cc1OC | . | - | . | . | . | .
Cc1cccc2c(N)c3c(nc12)CCCC3 (tested in a mixture with another compound) | . | . | . | . | - | -
COCCOC(=O)c1c(C)oc2ccc(O)c(CN3CCC(C)CC3)c12 | - | - | -[9.22 µM] | -110 | - | -
Cc1cc(Cl)c(OCCOCCN2CCCCC2)c(Br)c1 | . | . | - | -102 | - | -
O=C(O)[C@H]1CCCN(CCC=C(c2ccccc2)c2ccccc2)C1 | - | - | . | . | - | .
CC(=O)[C@H]1CC[C@H]2[C@@H]3C=CC4=CC(=O)CC[C@@]4(C)[C@H]3CC[C@]12C | ? | - | - | . | - | .
O=C(c1cnc2n(c1=O)CCS2)N(c1ccccc1)C1CCCCC1 | - | - | - | -106.3 | - | -
CC1(C)Cc2c(C#N)c(N3CCN(C(=O)c4ccco4)CC3)nc(-c3ccco3)c2CS1 | -[10 µM] | - | - | - | - | 10µM
Cc1nnc(SCC(=O)NCC2CCCO2)n1-c1ccccc1 (stereo not drawn) | -[10 µM] | - | - | -118.1 | - | -
Cc1ccc(NC(=O)c2ccc(CSc3nnc(C)s3)cc2)cc1 | - | - | - | -100 | - | -
CC(C)C(=O)N1CCN(c2ccc(NC(=O)c3cccs3)cc2)CC1 | -[10 µM] | - | - | -100 | - | ?
COc1ccc(Nc2nc3ccc(Cl)cc3n3nnnc23)cc1OC | . | - | . | . | . | .
Cc1ccnc(NC(=O)C2CCN(S(=O)(=O)c3cccc4nsnc34)CC2)c1 | -[10 µM] | - | - | ? | - | -
CCn1c(SCC(=O)Nc2ccc3c(c2)OCCO3)nnc1-c1ccccn1 | -[0.074 µM] | - | - | - | - | -
SMILES | HTT cytoprotect | IMPase inh | HttQ103 aggreg | PNC inhibitor | IMPase Li cell | NPSR antagonist
COc1cccc(C2=NO[C@@H]3C(=O)N(Cc4ccccc4)C(=O)[C@H]23)c1OC | - | ? | - | -106.9 | - | -
CN(C(=O)N1CCN(S(=O)(=O)c2ccccc2)CC1)c1ccccc1 | -[10 µM] | . | - | . | - | -
CC(=O)OCC1CCCC2=C(C)C(=O)CCC21COC(C)=O (stereo not drawn) | . | . | - | -109 | - | -
CC1Cc2ccccc2N1C(=O)CN(C)S(=O)(=O)c1cccc2cccnc12 (stereo not drawn) | - | - | 0.032µM | - | - | -
Cc1ccc(C2=Nc3ccccc3N=C(c3ccc(F)cc3)C2)c(O)c1 | . | - | . | . | . | .
COc1cccc(/C=N/Nc2nn3cnnc3c3ccccc23)c1 | -[10 µM] | - | - | -80 | - | -
CC(=O)c1c(C)[nH]c(C(=O)COc2cc(C)cc(C)c2)c1C | - | - | - | ? | - | -
CCN(CC)c1ccc(-c2nn3c(-c4n[nH]c5c4CCC5)nnc3s2)cc1 | - | - | 13µM | -99 | - | -
O=C(NCCCN1CCOCC1)c1ccc2c(=O)n(CCc3ccccc3)c(=O)[nH]c2c1 | - | - | - | -95 | - | -
Cn1cccc1C(=O)N1CCC2(CCCN(C(c3ccccc3)c3ccccc3)C2)CC1 | - | . | . | . | - | .
CCN(CCCNC(=O)C1c2ccccc2C(=O)N(CCOC)C1c1ccc(F)cc1)Cc1ccccc1 (stereo not drawn) | - | . | - | . | - | 10µM
CCc1nnc(NC(=O)CSc2nc3ccccc3s2)s1 | -[10 µM] | - | - | - | - | -
COc1ccc2cc3c(N)nn(C(=O)c4ccccc4Cl)c3nc2c1 | -[10 µM] | . | 0.35µM | . | . | -
CCCCCCCCCCn1ccc(=N)cc1 | -[10 µM] | . | ? | . | . | 7.9µM
NCCn1oc(=O)[nH]c1=O | - | . | . | . | - | .
CC(C)C(=O)NC(c1cccs1)c1cc([N+](=O)[O-])c2cccnc2c1O (stereo not drawn) | -[10 µM] | - | 2µM | - | - | -
CCc1nnc(NC(=O)CSc2ccc(-c3cccs3)nn2)s1 | - | . | - | . | 4µM | -
N/C(=N\O)c1ccc(Cl)cc1Cl | -[10 µM] | . | -[9.22 µM] | . | . | -
Cc1ccc2oc(-c3ccccc3)c(C(=O)O)c(=O)c2c1 | - | - | 10µM | - | - | -
CCOC(=O)Nc1ccc(S(=O)(=O)Nc2cc(C)nc(C)n2)cc1 | - | - | - | - | - | -
O=C(CCl)NCCN1C(=O)S/C(=C\c2cccnc2)C1=O | - | . | ? | . | - | -
O=c1c(Cl)cc(Cl)nn1-c1ccccc1 | -[10 µM] | . | 18µM | ? | - | -
Cc1cccnc1N(C(=O)Nc1cccc(Cl)c1)C1=NCC(C)(C)S1 | . | . | - | - | - | -
COc1ccc(/C=N/NC(=O)CN(c2ccc(OC)cc2)S(=O)(=O)c2ccccc2)cc1 | - | . | - | . | - | -
COc1ccc(CN(Cc2cc3cc4c(cc3[nH]c2=O)OCO4)C(=O)NC2CCCCC2)cc1 | -[10 µM] | -[1.84 µM] | - | -97 | - | -
Cc1ccc(-n2ncc3c(NCc4ccco4)ncnc32)cc1C | - | . | 0.005µM | . | - | -
CCN(CC(=O)NCc1cccs1)S(=O)(=O)c1ccc([N+](=O)[O-])cc1 | - | . | ? | . | - | -
O=C(c1ccc(=O)n(Cc2ccccc2)n1)N1CCN(C/C=C/c2ccccc2)CC1 | ? | - | - | -107 | - | -
Cc1ccc(-n2c(-c3ccccc3)c[n+]3c2CCc2ccccc2-3)c(C)c1 | - | . | 3.2µM | . | - | -
c1ccc2c(c1)CCCC2C1=NCCN1 (stereo not drawn) | -[0.074 µM] | . | - | - | - | -
